Screening data from PubChem BioAssay.
Nrf2 inh – Nrf2 qHTS screen for inhibitors. A549 ARE-Fluc reporter, luciferase luminescence, 18-24 h. Potency, µM (titrated, usually from 46 µM), most hits filed as inhibitors. 2.1% of 360,000 active; also: nearly all actives have a fitted effect of over 60% in size
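Nrf2 function is reported as luminescence of an ARE-controlled luciferase in A549 cells. Compounds were tested at several concentrations, and a CellTiter-Fluor read on the same wells flagged cytotoxicity.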
Mito fusion yeast – qHTS Assay for Small Molecule Inhibitors of Mitochondrial Division or Activators of Mitochondrial Fusion | Potency, µM (top dose mostly 46.1 µM), actives largely listed as activators | AID 485298, 2010 | 0.23% of 320,000 active | S. cerevisiae fusion-defective mutant growth rescue, CellTiterGlo 48 h; also: nearly all actives have a fitted effect of over 45% in size
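Read-out: ATP-based luminescence (CellTiterGlo, 10 min ambient) reporting growth of fusion-defective ts yeast after 48 hours at 37C on glycerol/ethanol YPEG medium in the presence of compound.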
A549 tox – Nrf2 qHTS screen for inhibitors: counterscreen for cytotoxicity; A549 ARE-Fluc cells, CellTiter-Fluor viability, 18-24 h; Potency, µM (top dose mostly 46 µM), usual class: inhibitors; 0.16% of 390,000 active; AID 504648, 2011
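A549 ARE_Fluc cells in 5% FBS OPTI-MEM were exposed to compounds in concentration-response for 18-24 h at 37 deg C. Viability was read by CellTiter-Fluor fluorescence (Ex 405/Em 525) after 30 min, before the luciferase read.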
miR-21 act – qHTS Assay for Modulators of miRNAs and/orActivators of miR-21; 340,000 tested, under 10 active; HeLa miR-21 FLuc reporter, luciferase, 48 h; Potency, µM (doses to about 38.3 µM), hits mostly activators; AID 2288, 2010;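 also: miR-21 action dims this reporter so a rising signal means less miR-21 action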
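Luminescence from a firefly luciferase reporter carrying a miR-21 binding site downstream, stably expressed under a CMV promoter in HeLa cells that make miR-21 endogenously, reports miRNA modulation after 48 h compound exposure up to approximately 40uM final.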
GRP78 ERSR act – qHTS for Inducers of the Endoplasmic Reticulum Stress Response (ERSR) in Human Glioma: qHTS. U87-MG GRP78 promoter luciferase reporter, 16 h. Potency, µM, actives largely listed as activators. 0.02% of 420,000 active; also: series mostly up to about 76 µM; nearly all actives have a fitted effect of over 35% in size
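Stably transfected U87-MG human glioma cells carrying a GRP78-based luminescent sensor were seeded at 1000 cells/well, pin-dosed with compounds and incubated 16 h. Luciferase reagent was then added, and end-point luminescence was read after 10 min at room temperature.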
Nrf2 activator – qHTS of Nrf2 Activators | Potency, µM (top dose mostly 46.1 µM), actives largely listed as activators | 0.31% of 410,000 active | AREc32 ARE-luciferase reporter (MCF7-derived line), luminescence, 24 h | AID 624171, 2012; also: nearly all actives have a fitted effect of over 65% in size
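AREc32_Fluc, 1000 cells/well, OPTI-MEM + 5% FBS, o/n 37 deg C 5% CO2; 23 nL cpd by pin tool, 24 hr; Steady-Glo 30 min RT, luminescence.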
A number is an active result; n = inactive; u = inconclusive; x = no result given. Hits are enriched below; roughly 2.3% of the tested compounds scored in any of these assays. Calls follow the shape of the dose curve; as a rule, active = well fitted curve in the direction sought with a large enough effect; inconclusive = small, poorly fitted or top-dose-only effect, or another doubt; inactive = no such curve, though single readings can be large; an effect the other way counts as inactive or inconclusive.

SMILES	Nrf2 inh	Mito fusion yeast	A549 tox	miR-21 act	GRP78 ERSR act	Nrf2 activator
Oc1ccc(/C=C/c2nc(-c3ccccc3O)n(-c3ccccc3)n2)cc1	7.31µM	n	u	n	n	n
CC(C(=O)Nc1ccccc1)c1ccc(-c2ccccc2)c(F)c1 (stereo not drawn)	10µM	n	n	n	n	n
CCCN(CCC)CCCNc1ccc(C(=O)Nc2cccc(OC)c2)cc1[N+](=O)[O-]	n	n	n	n	n	n
COc1ccc(-c2cc(C(=O)NCCc3ccccc3)c3c(-c4ccc(Cl)cc4)[nH]nc3n2)cc1	23µM	x	u	n	n	n
CCOc1ccc(CCNC(=O)COC(=O)c2ccncc2)cc1OCC	n	x	n	x	n	n
CC(C)Cc1nc(SCC(=O)N2CC(C)OC(C)C2)c2c(=O)n(C)c(=O)n(C)c2n1 (stereo not drawn)	n	n	n	n	n	n
Cc1ccc(C(=O)N/C(=C\c2ccc(Br)cc2)c2nc(=S)[nH][nH]2)cc1	u	n	26µM	n	n	n
OCCCNc1c2c(nc3cc(-c4ccc(Cl)cc4)nn13)CCC2	n	14µM	u	n	n	n
CCC(=O)Nc1c(S(=O)(=O)c2ccccc2)c2nc3ccccc3nc2n1C(C)c1ccccc1 (stereo not drawn)	18.4µM	u	n	n	n	n
CCOc1ccccc1NC(=O)C1COc2ccccc2O1 (stereo not drawn)	n	n	n	n	n	6.3µM
CC(C)(C)c1ccc2c(c1)OC(C(=O)N/N=C\c1ccccn1)CO2 (stereo not drawn)	16µM	16µM	n	n	n	n
CN(C)C(=O)COC(=O)c1cccc(CN2C(=O)c3ccccc3C2=O)c1	n	n	n	n	n	n
Cc1ccc(/C=C/C(=O)c2ccccc(=O)c2O)cc1C	21µM	n	u	u	n	n
CC1=C(CO)C(=O)OC([C@@H](C)C2CC[C@H]3C4C[C@H]5O[C@]56[C@@H](O)C=CC(=O)[C@]6(C)C4CC[C@]23C)C1 (stereo partly drawn)	13µM	n	n	u	n	n
CCn1c(SCC(=O)Nc2nc3ccc(C)cc3s2)nc2c(c1=O)SC(C)C2 (stereo not drawn)	18µM	n	u	n	n	n
N#Cc1c(-c2ccco2)cc(-c2ccc(F)cc2)nc1N	x	n	n	n	n	1µM
O=C(Nc1ccccc1C(=O)Nc1nnc(C(F)(F)F)s1)c1ccccc1	u	u	13µM	n	n	n
C/C=C\C=C\C(=O)Nc1cccc(C2=NOC3(C2)C[C@H](C(N)=O)N(C(=O)c2ccccc2C(=O)c2ccccc2)C3)c1 (stereo partly drawn)	n	n	n	n	n	n
Cc1nc2cccnc2n1-c1cccc(C(=O)N2CCN(c3ccc(Cl)cc3)CC2)c1	18µM	x	n	u	n	n
Cc1cccc(C(=O)OCC(=O)NC(=O)NCc2ccccc2)c1	n	n	n	x	n	n
O=C(Cc1ccc(S(=O)(=O)N2CCOCC2)s1)Nc1ccccc1N1CCOCC1	n	n	n	n	n	n
COC(=O)c1ccc2nc(-c3ccco3)c(Cc3cccc(F)c3)n2c1	x	x	x	x	n	11.2µM
COc1ccc(OC)c(N(CC(=O)NCc2cccnc2)S(C)(=O)=O)c1	n	n	n	n	n	n
Cc1ccccc1CS(=O)(=O)c1cnc2ccccc2n1	n	n	n	n	n	8.9µM
Cc1ccc(Cl)c(NC(=O)Nc2csc3c2CCCC3)c1	n	x	n	n	n	n
SMILES	Nrf2 inh	Mito fusion yeast	A549 tox	miR-21 act	GRP78 ERSR act	Nrf2 activator
CCc1nc(NC(C)(C)C)c2cnn(-c3ccccc3)c2n1	u	n	n	n	n	n
O=S(=O)(c1ccc(S(=O)(=O)N(Cc2cccs2)CC2CCCO2)cc1)N1CCCCC1 (stereo not drawn)	x	n	n	n	n	n
Cc1ccc(Sc2ccc(NC(=O)CCl)cc2)cc1C	n	14µM	n	n	u	u
Cc1ccc(-c2nnc(Nc3ccc4c(c3)nc(C)n4C)c3ccccc23)cc1	21µM	n	u	n	n	n
C(=C\c1ccccn1)/c1ccncc1	n	n	n	n	n	n
COC(=O)C(=Cc1ccc(OCc2ccc([N+](=O)[O-])cc2)c(OC)c1)C(=O)OC	u	n	u	n	u	8.9µM
COc1ccc(OC)c(-n2nnnc2SCC(=O)Nc2ccc3c(c2)OCCO3)c1	n	n	n	n	n	n
CN(C)C(CNC(=O)c1cc(-c2ccco2)nc2ccccc12)c1ccccc1 (stereo not drawn)	u	x	n	x	n	13µM
CC(=O)c1ccc(NC(=O)CC(c2cccs2)N2Cc3ccccc3C2=O)cc1 (stereo not drawn)	u	x	n	n	n	n
CCc1nnc(NC(=O)C(NC(=O)c2ccccc2Cl)C(C)C)s1 (stereo not drawn)	n	n	n	n	n	n
CCOP(=O)(O)c1cccc(OCCOCCOc2cccc(P(=O)(O)OCC)c2)c1	n	n	n	n	n	n
CSc1nnc(N2C(=O)C(O)=C(C(=O)c3ccco3)C2c2ccccc2F)s1 (stereo not drawn)	n	n	n	n	n	14µM
O=C(NC(=S)NNC(=O)c1cccs1)c1ccccc1	n	n	n	n	n	n
CNc1ccc(Br)cc(C(=O)/C=C/c2ccc(Cl)cc2Cl)c1=O	u	n	21µM	n	n	8.9µM
COc1cccc(NS(=O)(=O)c2ccc3c(c2)NC(=O)C(C)S3)c1 (stereo not drawn)	20.6µM	n	n	n	n	n
NC(=O)CC(NC(=O)Cc1ccc(Br)cc1)c1ccc(NC2CCCCCCC2)c([N+](=O)[O-])c1 (stereo not drawn)	u	x	u	x	n	n
Cc1ccc2c(c1)N(C(=O)CCC(=O)NCc1cccc(Cl)c1)CC(C)O2 (stereo not drawn)	n	16µM	n	n	n	n
CCS(=O)(=O)c1ncc(Cl)c(C(=O)N2CCN(c3ccc(OC)cc3)CC2)n1	21µM	x	u	u	x	n
C(/C=C/c1ccccn1)=C\c1ccccc1	u	x	n	x	n	13µM
Cc1ccc(CN2CCN(/N=C\C(Br)=C\c3ccccc3)CC2)cc1	n	u	n	n	n	u
O=[N+]([O-])c1ccccc1CN1CCN(Cc2ccc3ccccc3c2)CC1	n	n	n	n	n	n
COc1ccc(S(=O)(=O)NCc2ccccn2)cc1NC(=O)c1ccc(Cl)cc1	n	n	n	x	n	n
COCC(C)n1c(SCC(=O)N2CC(=O)Nc3ccccc32)nc2ccccc2c1=O (stereo not drawn)	u	n	n	x	n	n
COCc1cc(=O)[nH]c(Nc2nc3ccc(C)cc3o2)n1	u	n	u	n	u	12.6µM
CCCc1ccc(NC(=O)C2CCCN(c3cnccn3)C2)cc1 (stereo not drawn)	n	u	n	n	n	n
